Screening data deposited in PubChem by National Center for Advancing Translational Sciences (NCATS).
Marburg entry inh: Marburg virus entry inhibition | Marburg virus pseudotyped entry inhibition, cell reporter | Potency, µM (titrated, usually from 37.8 µM), most hits filed as inhibitors | hit rate 1.8% among 300,000 | AID 540276; calls by dose curve; tested in HEK293 cells
HCMV antiviral: blocks human cytomegalovirus replication. HFF cells, HCMV-luciferase reporter, 72 h; hits give low values. activity change, negative = inhibition, % at 57.5 µM. hit rate 4.5% among 410,000. AID 1259415; in the data active means activity change below about -60%; inconclusive means no clear call, values can overlap the other calls; inactive means above about -39%
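Two compound doses tested in HFFs infected with HCMV-luciferase, MOI 1 PFU/cell, 72 h at 37C. Lysate luminescence read with OneGlo; data normalized against buffer-only and 10uM Salinomycin inhibitor controls.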
FMDV inh: blocks foot and mouth disease virus | FMDV antiviral cell-based qHTS | Potency, µM (titrated, usually from 57.9 µM), hits mostly inhibitors | hit rate 1.2% among 410,000; calls by dose curve; tested in HEK293T cells; further: read-out not given here; nearly all actives have a fitted effect of over 45% in size
Lassa entry inh: inhibitors of Lassa virus binding or cell entry. Potency, µM (doses to about 37.9 µM), usual class: inhibitors. hit rate 1.2% among 300,000. Lassa virus pseudotype entry inhibition, cell reporter. AID 540256; calls by dose curve; tested in HEK293 cells; further: nearly all actives have a fitted effect of over 50% in size
Numbers stand for hits; . = inactive; ? = inconclusive; / = no result shown. In the library only some 6.2% were active in any assay of this set; here they are far more common.

SMILES | Marburg entry inh | HCMV antiviral | FMDV inh | Lassa entry inh
COc1ccc(-c2cc(=O)c3ccccc3o2)cc1OC | / | / | . | /
CC(C)(C)c1ccc(OCC(=O)N2CCN(c3ccccn3)CC2)cc1 | / | -94 | . | /
CNc1cc(-c2ccc(OC)c(OC)c2)ncn1 | / | . | . | /
Cc1ccc(Cn2ccnc2SCC(=O)Nc2ccccc2C(F)(F)F)cc1 | / | ? | . | .
O=C1C2CC=CCC2C(=O)N1SC(Cl)(Cl)Cl (stereo unspecified) | / | -74.0 | / | /
CC(C)(C)c1ccc(S(=O)(=O)N2CC3CC(C2)c2cccc(=O)n2C3)cc1 (stereo unspecified) | . | . | / | .
Cc1nc2ccccc2n1CC(O)COc1ccc(Br)cc1 (stereo unspecified) | ? | -80.3 | ? | /
COc1ccc(C2CCCN2C(=S)Nc2ccccc2C)cc1OC (stereo unspecified) | ? | . | . | .
CCC(=O)c1ccc(OCC(O)CN(CCc2ccccc2)Cc2ccccc2)cc1 (stereo unspecified) | ? | . | / | 16.4µM
COC(=O)c1cc(=O)n(Cc2ccco2)c(=Nc2ccc(F)cc2)s1 | / | / | 28.2µM | /
CCc1ccc(C(=O)COC(=O)c2cccs2)cc1 | . | . | . | /
COC(=O)Cn1c(=NC(=O)c2cc(-c3cccs3)nc3ccccc23)sc2cc(S(N)(=O)=O)ccc21 | ? | . | . | ?
S=C(NCc1ccco1)N1CCN(c2nc(-c3ccc(Cl)cc3)cs2)CC1 | ? | -74.1 | ? | ?
COC(=O)Cn1c(=NC(=O)c2nc3ccccc3s2)sc2cc(S(N)(=O)=O)ccc21 | . | -89 | . | .
Cc1c(O)c(O)cc2c1CC=C1[C@]3(C)CC[C@]4(C)CC[C@@](C)(C(=O)O)CC4[C@]3(C)CC[C@]12C (stereo partly specified) | / | / | 25µM | /
CC(c1ccccc1)N1C(=O)c2ccc(C(=O)Nc3ccccc3C(=O)O)cc2C1=O (stereo unspecified) | / | -80 | . | /
C(=C\c1ccccc1)/CN1CCN(C(CCc2ccccc2)c2nnnn2C2CCCCC2)CC1 (stereo unspecified) | / | . | . | /
Cc1c(Br)cc(C(=O)N2CCN(CCO)CC2)c(C)c1C | . | -101 | . | .
COC(=O)c1cc(=O)n(Cc2ccc(F)cc2)c(=Nc2ccccc2)s1 | / | . | ? | /
CC(=O)Oc1cc2c(c(C)c1OC(C)=O)CC=C1[C@]3(C)CC[C@]4(C)CC[C@@](C)(C(=O)O)CC4[C@]3(C)CC[C@]12C (stereo partly specified) | / | / | 35µM | /
COC(=O)c1ccc2nc(-c3cccc(Br)c3)c(CC3CCCCC3)n2c1 | / | . | ? | /
S=C(NCc1ccco1)N1CCN(c2nc(-c3ccccc3)cs2)CC1 | . | ? | . | .
Cc1onc(C(=O)Nc2cccc(C(F)(F)F)c2)c1[N+](=O)[O-] | / | . | . | /
CCCCCCCOc1ccc(OC(=O)c2ccncc2)cc1 | ? | -64.3 | / | .
Cc1c(Br)cc(C(=O)N2CCCC2)c(C)c1C | . | . | . | .
SMILES | Marburg entry inh | HCMV antiviral | FMDV inh | Lassa entry inh
O=S(=O)(NCC(c1ccco1)N1CCN(c2ccc(F)cc2)CC1)c1ccc2c(c1)OCCO2 (stereo unspecified) | ? | -74.8 | . | ?
O=C(Nc1ccccc1Oc1ccccc1)c1cc([N+](=O)[O-])ccc1Cl | ? | -77 | ? | .
COCCNC(=S)N1CCN(c2nc(-c3ccc(F)cc3)cs2)CC1 | / | . | . | /
CN(C)C(=S)NC1CCS(=O)(=O)C1 (stereo unspecified) | . | . | . | .
COc1ccc([N+](=O)[O-])c(S(=O)(=O)c2ccc(Cl)cc2)n1 | 4.47µM | -100.5 | 12.6µM | ?
Cc1nc2ccccc2n1CC(O)COc1ccc(C(=O)O)cc1 (stereo unspecified) | . | . | . | .
O=C(Nc1nccs1)c1cc([N+](=O)[O-])ccc1Cl | / | -103 | . | /
CNC(=S)N/N=C/C1=CCC2CC1C2(C)C (stereo unspecified) | . | . | . | 1.3µM
CCc1cc2c(NCc3ccccc3)nc(C)nc2s1 | / | -84 | ? | /
CCC(CC)NC(=O)COC(=O)c1ccc2c(c1)C(=O)N(Cc1ccco1)C2=O | . | . | . | .
CCOC(=O)/C(O)=C(\C#N)c1nc2ccccc2[nH]1 | . | -64.0 | ? | .
CN(C)/C=N/c1c(C#N)cnn1-c1ncnc2sc(-c3ccccc3)cc12 | ? | . | ? | 11µM
CCOC(=O)c1cnc(SCC(=O)Nc2cc(OC)ccc2OC)nc1N | ? | . | 14µM | .
O=C(CNC(=O)c1cccs1)c1ccc(F)cc1 | ? | -75 | . | .
Cc1cc(C)c2c(c1)-c1c(ssc1=S)C(C)(C)N2C(=O)CSc1nncn1C | 14.1µM | . | . | ?
CC(=O)/C=C/c1ccccc1Oc1c(F)c(F)nc(F)c1F | / | -67 | 32µM | /
Cc1ccc(-c2csc(N(CCCN3CCOCC3)C(=O)c3ccco3)n2)cc1 | ? | . | / | ?
Fc1ccc2nc(-c3ccccc3)ccc2c1 | / | . | . | /
COc1ccc([N+](=O)[O-])c(S(=O)(=O)c2ccccc2)n1 | ? | -97.2 | 31.6µM | 7.08µM
CCNC(=S)N1CCN(c2nc(-c3ccc(F)cc3)cs2)CC1 | / | -60.9 | ? | /
Fc1ccc(C2CCNCC2COc2ccc3c(c2)OCO3)cc1 (stereo unspecified) | ? | . | . | ?
COc1ccc(-c2cc3c(nn2)-c2ccccc2C3=O)cc1 | ? | . | 10µM | ?
COc1ccc(-n2c(C)ccc2C)c([N+](=O)[O-])c1 | ? | . | . | .
Nc1cccnc1S(=O)(=O)c1ccccc1 | . | . | . | ?
O=C(CCS(=O)(=O)c1ccccc1)Nc1nc(-c2ccccn2)cs1 | / | -103 | . | /
SMILES | Marburg entry inh | HCMV antiviral | FMDV inh | Lassa entry inh
CCOc1ccc2c(c1)-c1c(ssc1=S)C(C)(C)N2C(=O)c1ccco1 | 5.17µM | . | . | ?
c1ccc(-c2cc(-c3ccccc3)[n+](-c3ccccc3)c(-c3ccccc3)c2)cc1 | ? | -101 | 18µM | ?
CC1=CC(C)C(C(=O)O)C(C(=O)O)C1 (stereo unspecified) | . | . | . | .
N#C/C(=C/c1ccc(O)c(O)c1)c1nc2ccccc2[nH]1 | / | . | . | /
NC(=O)c1ccc(N2CCN(c3ccc(O)cc3)CC2)c([N+](=O)[O-])c1 | ? | -66 | ? | .
CNc1cnc(-c2ccc(C(=O)N3CCOCC3)cc2)cn1 | / | . | . | /
CC(C)c1nnc(NC(=O)Cn2nc(-c3ccc4c(c3)OCCO4)ccc2=O)s1 | . | . | . | .
O=C(/C=C/c1ccc(N2CCCCC2)c([N+](=O)[O-])c1)c1ccc(S(=O)(=O)N2CCCC2)cc1 | ? | . | 20µM | .
O=C(O)c1ccc(N=Cc2c(O)[nH]c(=O)[nH]c2=O)cc1 | . | -76.1 | . | .
CCOC(=O)C1=CC[C@H]2c3c(c4ccc(OC)cc4n3C)C(=O)C1N2S(=O)(=O)c1ccc(C)cc1 | / | . | . | /
Fc1ccc(-c2nnn(Cc3ccccc3Cl)n2)cc1 | ? | . | . | ?
CCCCn1c(NC(=O)c2ccc(Br)o2)c(C(=O)OCC)c2nc3ccccc3nc21 | . | -71.1 | . | .
O=C(CNC(=O)c1cccs1)c1ccc([N+](=O)[O-])cc1 | ? | . | . | .
